We go through four molecules from PubChem BioAssay.

Assay [1] can be described thus: compounds binding Alexa647 anti-His antibody – biochemical, small-molecule microarray, 635 nm fluorescence, artefact control for SMM control protein annotation, primary screen (AID 1128).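 Note: score merges feature fluorescence with signal-to-noise for each printed compound spot.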 The settings on record: higher = more signal.
The test system of assay [2] is Human papillomavirus type 1a E7 protein (residues 1-88). Description: HPV1a E7 small-molecule binders, primary screen, biochemical, small-molecule microarray, residues 1-88, 635 nm (AID 1129). The following applies: small-molecule microarray binding, fluorescence 635 nm; higher = more signal.
Assay [3] concerns the target Focal adhesion kinase 1 (Homo sapiens) (UniProt Q05397). Description: PTK2 protein binding on printed compound slides – biochemical, small-molecule microarray, 635/667 nm fluorescence, BSA, DTT, primary screen (AID 1130).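 Note: composite of spot emission at 667 nm and signal to noise over triplicate slides.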 The following applies: 635 nm fluorescence, higher = more signal.
For assay [4], the system named is Fibrinogen (Alexa647-labelled). Description: Alexa647-fibrinogen binding to printed small molecules – biochemical, small-molecule microarray, 635/667 nm fluorescence, artefact control for SMM control-protein annotation, profiling panel (AID 1131).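 Note: z-score merges 667 nm fluorescence with per-spot signal-to-noise over triplicate slides.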 The settings on record: fibrinogen-A647 binding fluorescence, higher = more signal.
In assay [5] the target is Follistatin (Homo sapiens) (UniProt P19883). The assay is described as follows: FST protein binding to printed compounds – biochemical, small-molecule microarray, 635/667 nm fluorescence, primary screen (AID 1132). The following applies: 635 nm fluorescence, higher = more signal.
Chain of Follistatin (Homo sapiens) (P19883 whole entry, looked up): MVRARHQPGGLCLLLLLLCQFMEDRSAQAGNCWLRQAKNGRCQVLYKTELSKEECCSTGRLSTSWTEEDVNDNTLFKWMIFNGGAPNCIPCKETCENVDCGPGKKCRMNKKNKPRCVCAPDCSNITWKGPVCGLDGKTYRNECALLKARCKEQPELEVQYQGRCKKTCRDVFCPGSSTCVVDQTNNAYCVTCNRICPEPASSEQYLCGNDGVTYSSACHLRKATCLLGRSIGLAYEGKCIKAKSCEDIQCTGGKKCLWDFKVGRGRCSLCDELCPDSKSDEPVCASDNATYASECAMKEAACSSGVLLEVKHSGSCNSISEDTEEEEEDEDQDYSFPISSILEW
In assay [6] the target is Fibroblast growth factor 2 (Homo sapiens) (UniProt P09038). Description: basic fibroblast growth factor binding to printed compounds – biochemical, small-molecule microarray, 635/667 nm fluorescence, primary screen (AID 1133). The settings on record: FGF2, fluorescence 635/667, higher = more signal.
Chain of Fibroblast growth factor 2 (Homo sapiens) (P09038 whole entry, looked up): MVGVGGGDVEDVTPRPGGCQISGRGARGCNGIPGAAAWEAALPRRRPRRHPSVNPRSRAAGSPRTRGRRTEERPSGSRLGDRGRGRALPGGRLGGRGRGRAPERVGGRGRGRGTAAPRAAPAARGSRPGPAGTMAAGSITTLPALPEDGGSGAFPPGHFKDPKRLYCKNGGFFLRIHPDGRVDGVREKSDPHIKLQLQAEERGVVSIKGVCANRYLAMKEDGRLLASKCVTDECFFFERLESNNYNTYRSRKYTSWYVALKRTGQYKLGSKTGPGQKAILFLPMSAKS
The nature of assay [7]: JC-1 mitochondrial potential readout, lung cancer cells – cell-based, A549, JC-1 fluorescence, basal, 24 h, 100 nL, profiling panel (AID 1138).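 Note: A549 lung adenocarcinoma cells under basal conditions with no added stimulus; test concentration not given here.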 The settings on record: higher = more signal.
Assay [8] concerns Lefty1. The assay is described as follows: Lefty1 protein binding to printed compounds – biochemical, small-molecule microarray, 635/667 nm fluorescence, primary screen (AID 1139). The settings on record: fluorescence 635/667, higher = more signal.
The test system of assay [9] is wheat germ agglutinin (Triticum aestivum), Alexa647-labelled. The assay is described as follows: Alexa647-WGA lectin binding to printed small molecules – biochemical, small-molecule microarray, 635/667 nm fluorescence, artefact control for SMM control-protein annotation, profiling panel (AID 1140).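 Note: score merges 667 nm feature emission with signal to noise over triplicate slides.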 The following applies: WGA-A647 binding, 635 nm fluorescence, higher = more signal.

For assay [10], the target named is Luciferin 4-monooxygenase (Photinus pyralis) (UniProt P08659). The assay is described as follows: inhibition of purified Photinus pyralis luciferase – biochemical, luminescence, purified enzyme, 2006 set, primary screen (AID 1141).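 Note: cell-free assay with purified firefly luciferase at 100 ng per well in PBS; test concentration not given here.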 The following applies: purified firefly luciferase, SteadyGlo luminescence, 30 min; higher = more signal, called active from +8 up or from −8 down.
Chain of Luciferin 4-monooxygenase (Photinus pyralis) (P08659 whole entry, looked up): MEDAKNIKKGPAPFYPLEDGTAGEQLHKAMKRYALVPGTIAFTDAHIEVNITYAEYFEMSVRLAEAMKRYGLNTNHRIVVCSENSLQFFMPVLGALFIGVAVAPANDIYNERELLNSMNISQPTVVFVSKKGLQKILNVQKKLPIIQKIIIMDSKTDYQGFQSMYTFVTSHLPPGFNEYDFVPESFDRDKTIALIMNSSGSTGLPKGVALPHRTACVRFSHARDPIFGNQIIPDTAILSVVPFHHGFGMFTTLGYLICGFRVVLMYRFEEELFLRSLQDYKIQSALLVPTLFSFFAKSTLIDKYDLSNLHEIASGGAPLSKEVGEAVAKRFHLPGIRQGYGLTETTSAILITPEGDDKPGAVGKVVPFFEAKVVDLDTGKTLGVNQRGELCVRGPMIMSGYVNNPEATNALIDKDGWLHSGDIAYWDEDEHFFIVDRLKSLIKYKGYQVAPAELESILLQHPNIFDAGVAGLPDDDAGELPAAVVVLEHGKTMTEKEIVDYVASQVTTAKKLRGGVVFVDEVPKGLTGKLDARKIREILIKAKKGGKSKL

Assay [11] relates to Wnt5a (protein binding on small-molecule microarray). The assay is described as follows: small molecules binding Wnt5a protein – biophysical, small-molecule microarray, 635/667 nm fluorescence, primary screen (AID 1142).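 Note: fluorescence read at 667 nm with signal to noise per printed feature.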 The settings on record: 635 nm fluorescence, higher = more signal.
A short description of assay [12]: ATP-based viability of Huh7 replicon cells – cell-based, CellTiter-Glo luminescence, basal, 48 h, cytotoxicity control for HCV replication inhibitor project, primary screen (AID 1143).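 Note: Huh7 hepatoma cells carrying a hepatitis C replication reporter with no stimulus; test concentration not given here.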 The settings on record: higher = more signal, called active from +8 up or from −8 down.
The nature of assay [13]: Pseudomonas biofilm growth suppression – PAO1 strain, BacTiter-Glo luminescence, LB-PBS, primary screen (AID 1144). The following applies: P. aeruginosa PAO1 biofilm, 12 h, higher = more signal.
Assay [14] is described as follows: basal CRE-LacZ reporter activity in PC12 – cell-based, unstimulated, primary screen (AID 1145). The settings on record: no forskolin, luminescence, 4.5 h, higher = more signal, called active from +8 up or from −8 down.
The nature of assay [15]: forskolin-driven CRE-LacZ activity in PC12 – cell-based, CRE-LacZ reporter, forskolin-stimulated, primary screen (AID 1146).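 Note: PC12 cells with 6xCRE LacZ reporter stimulated by forskolin 10 µM; beta-galactosidase reporter signal reflecting CREB driven transcription.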 The following applies: luminescence, 4.5 h, higher = more signal, called active from +8 up or from −8 down.
For assay [16], the target named is Streptavidin (Streptomyces avidinii) (UniProt P22629). The assay is described as follows: compounds binding control protein streptavidin – biophysical, small-molecule microarray, 635/667 nm fluorescence, artefact control for SMM compound annotation, primary screen (AID 1147).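 Note: signal reflects streptavidin binding to arrayed compounds as a control protein.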 The following applies: higher = more signal.
Chain of Streptavidin (Streptomyces avidinii) (P22629 whole entry, looked up): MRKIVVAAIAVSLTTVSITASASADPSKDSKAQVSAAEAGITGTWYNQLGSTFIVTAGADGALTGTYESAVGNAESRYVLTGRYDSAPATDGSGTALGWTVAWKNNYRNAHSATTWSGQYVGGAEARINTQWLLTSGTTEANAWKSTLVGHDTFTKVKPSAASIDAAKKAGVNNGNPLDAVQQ
Assay [17] in a line: probe aInhba binding on compound microarray – biochemical, small-molecule microarray, 635/667 nm fluorescence, primary screen (AID 1148).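 Note: score merges 667nm spot fluorescence with signal-to-noise for antibody binding to printed compounds.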 The following applies: higher = more signal.
In assay [18] the target is Torsin-1A (Homo sapiens) (UniProt O14656). The assay is described as follows: TOR1A wild-type binding on microarray – cell lysate, small-molecule microarray, lysate, 635/667 nm, primary screen (AID 1149). The following applies: COS7 hTOR1A-WT lysate, 635 nm fluorescence, higher = more signal.
Chain of Torsin-1A (Homo sapiens) (O14656 whole entry, looked up): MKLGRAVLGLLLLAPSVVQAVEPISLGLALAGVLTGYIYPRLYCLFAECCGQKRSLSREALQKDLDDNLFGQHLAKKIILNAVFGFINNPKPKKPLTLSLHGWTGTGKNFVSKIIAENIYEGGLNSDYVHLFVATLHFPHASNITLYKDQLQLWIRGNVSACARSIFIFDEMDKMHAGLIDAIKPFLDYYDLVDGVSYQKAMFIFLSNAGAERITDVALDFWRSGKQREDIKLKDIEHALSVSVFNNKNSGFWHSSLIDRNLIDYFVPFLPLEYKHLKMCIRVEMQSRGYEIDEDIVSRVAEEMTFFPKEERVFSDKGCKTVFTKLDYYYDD
The target is the same in assay [19]. Description: torsin A mutant lysate binding on microarrays – cell lysate, small-molecule microarray, COS7 lysate, 635/667 nm fluorescence, primary screen (AID 1150).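 Note: score pools 667 nm emission and signal to noise measuring lysate protein binding.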 The following applies: COS7 hTOR1A mutant lysate, 635 nm fluorescence, higher = more signal.
The subject of assay [20] is Sonic hedgehog protein (Shh). The assay is described as follows: Sonic hedgehog microarray binding compounds – biochemical, small-molecule microarray, 635/667 nm fluorescence, primary screen (AID 1151).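 Note: Shh protein binding to compounds spotted on small-molecule microarray slides; score combines spot fluorescence intensity with signal-to-noise across triplicate slides.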 The following applies: 635 nm fluorescence, higher = more signal.

Active and inactive are the calls of the source. Unless noted, the rule behind the calls is not given here.

Chain of Focal adhesion kinase 1 (Homo sapiens) (Q05397 whole entry, looked up): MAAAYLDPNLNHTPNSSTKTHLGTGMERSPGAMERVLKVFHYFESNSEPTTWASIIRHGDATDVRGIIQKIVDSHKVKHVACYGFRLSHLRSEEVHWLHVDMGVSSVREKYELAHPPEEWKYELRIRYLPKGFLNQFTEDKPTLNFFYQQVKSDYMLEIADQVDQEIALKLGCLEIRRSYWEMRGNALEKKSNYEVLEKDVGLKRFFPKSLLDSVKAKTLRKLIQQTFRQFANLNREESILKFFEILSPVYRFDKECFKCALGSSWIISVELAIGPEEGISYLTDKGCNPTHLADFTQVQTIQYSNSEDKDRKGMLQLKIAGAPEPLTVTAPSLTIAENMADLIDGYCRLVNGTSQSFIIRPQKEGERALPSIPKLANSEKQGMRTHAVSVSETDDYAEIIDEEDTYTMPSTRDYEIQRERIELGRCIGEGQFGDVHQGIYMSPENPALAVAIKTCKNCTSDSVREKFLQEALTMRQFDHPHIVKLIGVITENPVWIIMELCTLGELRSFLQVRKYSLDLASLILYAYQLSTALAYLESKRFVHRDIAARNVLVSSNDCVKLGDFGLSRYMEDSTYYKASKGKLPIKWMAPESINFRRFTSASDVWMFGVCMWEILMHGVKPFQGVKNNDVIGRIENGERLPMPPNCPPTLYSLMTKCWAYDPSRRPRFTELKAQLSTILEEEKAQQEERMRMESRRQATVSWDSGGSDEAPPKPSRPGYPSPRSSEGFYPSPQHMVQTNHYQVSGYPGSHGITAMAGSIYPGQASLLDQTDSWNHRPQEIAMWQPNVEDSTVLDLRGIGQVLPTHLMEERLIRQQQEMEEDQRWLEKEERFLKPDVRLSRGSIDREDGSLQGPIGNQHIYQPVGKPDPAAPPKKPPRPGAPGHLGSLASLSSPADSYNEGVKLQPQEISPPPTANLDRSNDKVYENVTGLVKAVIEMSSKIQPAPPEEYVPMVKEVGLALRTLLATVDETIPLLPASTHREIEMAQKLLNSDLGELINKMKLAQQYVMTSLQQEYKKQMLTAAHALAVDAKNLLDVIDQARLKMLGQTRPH

On to `CN1C(=O)C2C=CC(C(O)c3c(F)cccc3Cl)N(Nc3ccccc3)C2C1=O` (stereo not given), for which the composite z-score in assay [1] is -0.0126; in [2], -0.105; in [3], 0.464; in assay [4] it was 0.978; in assay [5] it was 1.03; in [6] it was -0.166. For the same molecule, the composite z-score in [8] is -0.309; in [9] it was 1.05; in [11] it was 0.438; in assay [16], 1.53; in assay [17], 0.0374; in assay [18] it was -0.353. The results for the composite z-score in [19] and in assay [20] were -0.562 and -0.206, respectively. Also, the z-score in assay [7] was 1.14; in assay [10], 0.565 (inactive); in [12], 1.01 (inactive); in [13], 0.402 (inactive); in [14], 0.433 (inactive); in assay [15], 0.928 (inactive).

As to `CC(C)C(O)C1C=CC2C(=O)N(C)C(=O)C2N1N(c1ccccc1)c1ccccc1` (stereo not given), the composite z-score is 0.545 in assay [1]; -0.735 in assay [2]; 0.523 in [3]; 0.597 in [4]; -0.0394 in [5]; -0.926 in assay [6]. The composite z-score in assay [8] was -0.852; in [9], 0.357; in [11], -0.18; in [16], 0.0226; in assay [17] it was -0.0332; in assay [18], -0.141. Also, the figures for the composite z-score in assay [19] and in [20] were 0.369 and -1.28, respectively. For the same molecule, the z-score in [7] was 0.953; in [10], 0.734 (inactive); in [12] it was 0.909 (inactive); in assay [13] it was 0.633 (inactive); in [14], 0.0535 (inactive); in [15] it was -0.136 (inactive).

Take `COCCCNC(=O)[C@@]1(Sc2ccc(C)cc2)CC(=O)N(Cc2cc(C(F)(F)F)cc(C(F)(F)F)c2)[C@@H]1c1ccc(CO)cc1`: the composite z-score in assay [1] was determined as 1.79; in assay [2], 0.566; in assay [3], 0.813; in assay [4], 0.248; in assay [5], 1.06; in [6] it was 0.686. In addition, the composite z-score is 1.25 in assay [8]; -0.271 in assay [9]; 0.0054 in assay [11]; 0.072 in assay [16]; 0.0111 in [17]; 1.27 in [18]. The composite z-score was determined as 0.389 in assay [19] and 1.68 in [20]. Besides, the z-score was 0.727 in assay [7]; -0.363 (inactive) in assay [10]; -0.418 (inactive) in [12]; 0.126 (inactive) in assay [13]; 0.506 (inactive) in assay [14]; -1.15 (inactive) in assay [15].

Consider `CCCC[C@@H]1C[C@H]1[C@@H](NC(=O)c1ccccc1)c1ccc(Cl)cc1`, for which the composite z-score was -0.0782 in assay [1]; -1.52 in [2]; 0.528 in assay [3]; -2.07 in [4]; -2.37 in assay [5]; -1.9 in [6]. Further, the composite z-score is -2.22 in assay [8]; -1.6 in assay [9]; -0.546 in assay [11]; -1.33 in [16]; -0.322 in assay [17]; 4.37 in assay [18]. In addition, the composite z-score in assay [19] is -0.539; in assay [20] it was -1.34. Besides, the z-score in assay [7] is 1.66; in [10], 0.923 (inactive); in assay [12], -2.6 (inactive); in assay [13], 0.173 (inactive); in assay [14] it was 0.197 (inactive); in [15], 0.699 (inactive).
